From PubChem BioAssay AID624330 (Southern Research Specialized Biocontainment Screening …, 2012)
The campaign covered roughly 340,000 compounds. About 2,100 (0.62%) were called active.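 Rule for the calls: active = first-screen hits whose inhibition reached a set limit at any dose in the follow-up dose series; inconclusive = inhibition above the set first-screen limit but never retested; inactive = the rest.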 A selection follows. Entries with a potency or affinity are not part of this list.

The molecules below were run against Rac GTPase-activating protein 1 (Homo sapiens) (UniProt Q9H0H5) (assay: MgcRacGAP GTPase-activating activity inhibitors, confirmation, biochemical, ADP Hunter fluorescence, primary and confirmatory (AID 624330;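 note: fluorescence reports GDP produced by GAP-driven GTP hydrolysis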)). Conditions: MgcRacGAP-stimulated Rac1 GTP hydrolysis, at 30 µM, hits give high values, GST-tagged Rac1 F28L mutant substrate.
Chain of Rac GTPase-activating protein 1 (Homo sapiens) (Q9H0H5 whole entry, looked up): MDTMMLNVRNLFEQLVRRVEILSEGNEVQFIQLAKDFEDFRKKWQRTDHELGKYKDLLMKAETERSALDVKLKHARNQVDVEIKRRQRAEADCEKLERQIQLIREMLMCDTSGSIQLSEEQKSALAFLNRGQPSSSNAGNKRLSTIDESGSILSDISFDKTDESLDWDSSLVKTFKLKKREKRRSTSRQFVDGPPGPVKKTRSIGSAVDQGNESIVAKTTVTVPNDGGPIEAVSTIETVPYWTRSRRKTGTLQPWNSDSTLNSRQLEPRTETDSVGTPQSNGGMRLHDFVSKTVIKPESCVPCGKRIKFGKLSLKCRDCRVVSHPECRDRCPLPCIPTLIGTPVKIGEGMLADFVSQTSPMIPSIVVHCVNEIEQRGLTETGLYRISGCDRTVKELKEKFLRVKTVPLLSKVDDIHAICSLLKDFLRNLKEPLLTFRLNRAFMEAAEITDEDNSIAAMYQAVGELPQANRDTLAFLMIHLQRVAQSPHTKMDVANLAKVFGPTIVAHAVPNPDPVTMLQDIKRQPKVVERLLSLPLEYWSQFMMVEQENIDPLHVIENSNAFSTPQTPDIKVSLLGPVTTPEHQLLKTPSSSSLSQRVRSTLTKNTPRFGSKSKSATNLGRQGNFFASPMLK

| Structure (SMILES) | inhibition |
| --- | --- |
| NC(=S)Cc1ccccc1Cl | 8.51% (inactive) |
| O=C(O)c1ccc(O)cc1O | 6.35% (inactive) |
| OC(CCN1CCCCC1)(c1ccccc1)C1C[C@@H]2C=C[C@H]1C2 (some centres not stated) | 0.59% (inactive) |
| CCc1cc2c(=O)c(-c3nc4ccccc4n3C)c(COCC(=O)O)oc2cc1O | 3.02% (inactive) |
| CCc1cc(-c2n[nH]c(C)c2-c2nc3ccccc3n2C)c(O)c(CN2CCN(C)CC2)c1O | 1.55% (inactive) |
| CCCCn1c(=O)c(CCC(=O)O)nc2ccccc21 | -3.87% (inactive) |
| CCN(CC)Cc1c(O)ccc2cc(-c3nc4ccccc4n3C)c(=O)oc12 | 2.29% (inactive) |
| CCOC(=O)C1CCCN(C(=O)c2ccccc2[N+](=O)[O-])C1 (configuration not stated) | 3.25% (inactive) |
| CCCCC/C=C/C1=CC(=O)C[C@H](c2ccc3c(c2)OCO3)C1 | 5.09% (inactive) |
| CN(Cc1ccno1)Cc1cn(Cc2ccccc2)nc1-c1ccc2c(c1)OCO2 | 9.52% (inactive) |
| COc1ccc(CCNC(=O)COC(=O)C2COc3ccccc3O2)cc1 (configuration not stated) | 2.96% (inactive) |
| CC(=O)N1CCN(S(=O)(=O)c2cccc(C(=O)NCCc3ccc(Cl)cc3)c2)CC1 | 5.57% (inactive) |
| CCOc1ccc(Oc2ccccc2NC(=O)C2=COCCO2)cc1 | -5.82% (inactive) |
| OCCCNCc1cccc2ccccc12 | -2.77% (inactive) |
| OCCCNc1c2ccccc2nc2ccccc12 | 9.86% (inactive) |
| COCCCNC(=O)C[C@H]1C[C@H](C(=O)N(C(C)C)C(C)C)[C@@]2(C)c3[nH]c4ccc(Cl)cc4c3CCN2C1=O | 4.5% (inactive) |
| Cc1ccc(S(=O)(=O)NNC(=O)CCC(=O)Nc2ccccc2Cl)cc1 | 7.64% (inactive) |
| C(/CCc1ccccc1)=N\n1cnnc1 | 8.49% (inactive) |
| O=C(O)c1ccc2c(c1)C(=O)N(Cc1ccco1)C2=O | -0.17% (inactive) |
| Cc1ccc(C=C2C(=O)c3ccccc3C2=O)o1 | 8.39% (inactive) |
| O=C1C(=Cc2ccco2)C(=O)c2ccccc21 | 12.3% (inactive) |
| O=C(O)c1ccc2c(c1)C(=O)/C(=C/c1ccccc1)C2=O | 31.4% (inactive) |
| Cc1ccc(C(=O)O)cc1-c1ccc(C=C2C(=O)c3ccccc3C2=O)o1 | 12.9% (inactive) |
| CCN(CC)c1ccc(C(=O)O)cc1 | -7.19% (inactive) |
| O=C(CN(Cc1ccccc1)C(=O)c1csnn1)NCc1ccc2c(c1)OCO2 | -2.73% (inactive) |

| Structure (SMILES) | inhibition |
| --- | --- |
| CCOc1ncccc1C(=O)OCCCC(=O)c1ccc(Br)cc1 | 2.15% (inactive) |
| COc1ccc(-n2c(-c3ccc(Cl)cc3Cl)n[nH]c2=S)c(OC)c1 | -9.67% (inactive) |
| COc1cccc(NC(=S)N(CCc2c(C)[nH]c3ccccc23)Cc2cccs2)c1 | 6.48% (inactive) |
| COc1ccc(C(=O)Nc2ccc(C(=O)Nc3nccs3)cc2)cc1[N+](=O)[O-] | 10% (inactive) |
| Fc1ccc(C2=Nc3cccc4cccc(c34)N2)cc1 | 16.5% (inactive) |
| CC1=Nc2cccc3cccc(c23)N1 | -4.86% (inactive) |
| CCOC(=O)C1CCCN(C(=O)C2CCN(C(=O)Nc3ccccc3)CC2)C1 (configuration not stated) | 4.05% (inactive) |
| CCOC(=O)C1CCCN(C(=O)Nc2ccccc2)C1 (configuration not stated) | 0.14% (inactive) |
| OC1CCN(C(=S)Nc2ccc(Oc3ccccc3)cc2)CC1 | -10.8% (inactive) |
| O=C(Nc1ccccc1)NC1(C(=O)N2CCC(O)CC2)CCCCC1 | 5.54% (inactive) |
| CCCOCC(O)CCc1n[nH]c(=S)n1-c1ccccc1 (configuration not stated) | -1.65% (inactive) |
| Cc1ccc(C(=O)COc2ccc3ccc(=O)oc3c2)cc1 | 8.86% (inactive) |
| Cc1cc(C)n(C(=O)c2ccc(NC(=O)C3COc4ccccc4O3)cc2)n1 (configuration not stated) | -9.3% (inactive) |
| CC(C)c1onc(C(=O)N2CCN(Cc3ccccc3)CC2)c1[N+](=O)[O-] | -1.76% (inactive) |
| Nc1nc(SCc2ccccc2)c2[nH]cnc2n1 | 5.48% (inactive) |
| CNc1ncnc(Sc2nc(N)nc3nc[nH]c23)c1[N+](=O)[O-] | -4.52% (inactive) |
| COC(=O)c1ccc2c(c1)C(=O)/C(=C/c1ccc(O)cc1)O2 | 30.8% (inactive) |
| C[N+]1=C(/C=C/Nc2ccccc2Cl)C(C)(C)c2ccccc21 | -5.94% (inactive) |
| COC(=O)c1ccc(/C=C/C(=O)O)cc1 | 14.6% (inactive) |
| COC(=O)c1ccc(C(=O)OC)c(NC(=O)COC(=O)c2ccc(OC)c(OC)c2OC)c1 | -0.19% (inactive) |
| COC(=O)c1ccc2nc(C)c(C)nc2c1 | 2.34% (inactive) |
| COc1ccc(/C=N/Nc2ccc(C(=O)O)cc2)c(OC)c1OC | 5.84% (inactive) |
| COC(=O)c1cn(Cc2ccccn2)c(=O)c2ccccc12 | 1.41% (inactive) |
| O=C(Nc1ccc(N2CCN(C(=O)c3ccccc3)CC2)cc1)c1cccnc1 | 4.32% (inactive) |
| CCn1cc(C(=O)OCC(=O)Nc2ccc(C(C)C)cc2)c(=O)c2ccc(C)nc21 | 3.76% (inactive) |

| Structure (SMILES) | inhibition |
| --- | --- |
| CC(Sc1nnnn1-c1ccc(O)cc1)C(=O)NNC(=O)c1ccc(F)cc1 (configuration not stated) | 2.11% (inactive) |
| O=C(NCCN1C(=O)S/C(=C/c2ccccc2)C1=O)C1CC(=O)N(Cc2ccccc2)C1 (configuration not stated) | 7.02% (inactive) |
| Cc1c(C)n(CC(O)CNCCO)c2ccccc12 (configuration not stated) | 18.2% (inactive) |
| Cc1c(C)n(CC(O)CNc2ccccc2)c2ccccc12 (configuration not stated) | 20.8% (inactive) |
| CN1CC(=O)N/C1=N\C(=O)Nc1ccc2c(c1)N(C)C(=O)CS2 | 2.74% (inactive) |
| COc1cc(/C=C/C(=O)OCC(=O)NC(=O)NC(C)(C)C)cc(OC)c1OC | 8.1% (inactive) |
| COc1cc(/C=C/C(=O)OCC(=O)NC(=O)NC(C)C)ccc1OCC#N | 0.8% (inactive) |
| COc1cc(/C=C/C(=O)OCC(=O)NC(=O)NC(C)C)cc(OC)c1OC | 6.89% (inactive) |
| COc1ccc(/C=C/C(=O)OCC(=O)NC(=O)NC(C)(C)C)cc1 | 2.69% (inactive) |
| O=C1c2ccccc2NC(c2ccc([N+](=O)[O-])cc2)N1O (configuration not stated) | 4.29% (inactive) |
| O=S(=O)(Nc1cccc(S(=O)(=O)N2CCOCC2)c1)c1ccc(Cl)s1 | -0.61% (inactive) |
| CCc1nc2sccc2c(=O)n1N | -1.25% (inactive) |
| O=C(CNC(=O)c1ccccc1)NCCc1ccc(O)c(O)c1 | 10.9% (inactive) |
| CCN(Cc1ccncc1)Cc1cn[nH]c1-c1ccc(OC)cc1F | -2.02% (inactive) |
| CCN(Cc1ccncc1)Cc1ccc(Br)cc1 | 28% (inactive) |
| COc1ccc(CNCc2ccncc2)c(OC)c1 | 5.34% (inactive) |
| CCN(Cc1ccccc1)Cc1ccc(OCc2ccccc2)c(OC)c1 | 10.8% (inactive) |
| COc1ccc(NC(=O)C2CCN(S(=O)(=O)c3c(C)noc3C)CC2)cc1 | 8.66% (inactive) |
| Cc1cc(C)n2nc(CC(=O)NNC(=O)COc3cccc(C)c3C)nc2n1 | -3.96% (inactive) |
| CCCCOCCCNC(=O)c1ccc(OC)cc1 | 4.46% (inactive) |
| Cc1cc(Cl)ccc1N(CC(=O)N(C)Cc1ccccc1)S(C)(=O)=O | 18.6% (inactive) |
| CCC(SC1=N/C(=C/c2ccccc2OC)C(=O)N1c1ccccc1)C(=O)Nc1cc(C)on1 (configuration not stated) | 12.8% (inactive) |
| O=c1[nH]c(SCc2ccccc2)nc2c1cnn2-c1ccc(F)cc1 | 14% (inactive) |
| Cc1cc(C)n2nc(C(=O)OCC(=O)N(C)CC(=O)Nc3ccccc3Cl)nc2n1 | 1.5% (inactive) |
| CC(C)CO/C(=N/S(=O)(=O)c1ccccc1)c1ccccc1 | 5.75% (inactive) |

| Structure (SMILES) | inhibition |
| --- | --- |
| CS/C(=N\S(=O)(=O)c1ccccc1)c1ccccc1 | 5.35% (inactive) |
| COc1cc(/C=N/NC(=O)C2c3ccccc3Oc3ccccc32)ccc1O | 5.77% (inactive) |
| O=C(N/N=C\c1cccnc1)C1c2ccccc2Oc2ccccc21 | 3.36% (inactive) |
| Cn1cc(CN2CCC(C(=O)Nc3cccc(-c4cccc(F)c4)c3)CC2)cn1 | 5.69% (inactive) |
| c1ccc(NC2=NCCN2CC2CCCCCC2)cc1 | 7.17% (inactive) |
| O=C(CSc1nnc(-c2cccnc2)o1)Nc1cccc(Cl)c1 | 4.31% (inactive) |
| N#Cc1cccc(NC(=O)CCN2C(=O)C3CCCCC3C2=O)c1 (configuration not stated) | -0.53% (inactive) |
| O=C1NC(=O)N(c2ccc(Cl)cc2)C(=O)/C1=C/c1ccc2c(c1)CCN2Cc1ccccc1Cl | 10.3% (inactive) |
| O=C1/C(=C/c2ccc(N3CCCC3)cc2)NC(=S)N1C1CC1 | 27.1% (inactive) |
| COc1ccc(NC(=O)Nc2ccc3c(c2)C(=O)N([C@H](C)CO)C[C@H](C)[C@@H](CN(C)S(C)(=O)=O)O3)cc1 | 11.1% (inactive) |
| O=S(N1CCCCC1)C12CC3CC(CC(C3)C1)C2 (configuration not stated) | -0.65% (inactive) |
| CSC1=C(C#N)C(=O)NC(c2ccccc2O)S1 (configuration not stated) | 25.9% (inactive) |
| COc1cccc(NC2=C(C#N)C(=O)NC(c3cccc(OC)c3O)S2)c1 (configuration not stated) | 36.1% (inactive) |
| O=C(CCCN1C(=O)c2ccccc2C1=O)Nc1cccc(S(=O)(=O)NC2=NCCC2)c1 | 9.21% (inactive) |
| Cc1ccc(C)c(NC(=O)COC(=O)CCC(=O)c2cccs2)c1 | -3.89% (inactive) |
| COc1cccc(CNCc2ccc(C(=O)O)cc2)c1OC | 1.24% (inactive) |
| Cc1cc(=O)oc(C)c1C(=O)NCCCN1CCN(c2ccccc2F)CC1 | 6.67% (inactive) |
| CCOC(=O)c1[nH]c2ccc(OC)cc2c1C | 7.86% (inactive) |
| CCOC(=O)c1[nH]c2cc(OC)c(OC)cc2c1NC(=O)c1nonc1C | 9.89% (inactive) |
| CCOC(=O)c1[nH]c2ccc(C)cc2c1N=CN(CC)CC | 17.7% (inactive) |
| CCOC(=O)c1[nH]c2ccc(C)cc2c1N=C(C)N(C)C | 9.84% (inactive) |
| COc1ccc(NC(=O)NNC(=O)c2cc3ccccc3cc2O)cc1 | 11.5% (inactive) |
